In the supplement of paper PMC10338343:
± gives the standard deviation.

Each sequence was assayed on MILI (PIWIL2) piRISC loaded with L1MC piRNA (26 nt) (assay: pre-steady-state target cleavage rate (min^-1); guide: L1MC piRNA 5'p-UAACUAAAUACUAUGCAAGCUGUAGG; MIWI and MILI are mouse PIWI proteins and EfPiwi is from a freshwater sponge; tags in brackets are library labels; higher = faster piRNA-guided slicing of the target). Settings: auxiliary factor: 500 nM mouse GTSF1.
Summary of the method: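 Cleave-'n-Seq used a transcribed, DNA-blocked target RNA library at 0.1 nM and active affinity-purified piRISC with one synthetic guide at 1 nM, with or without 500 nM GTSF1 partner protein, in HEPES–potassium acetate buffer at 33 °C for 0–8 or 0–960 min. Uncleaved targets were sequenced and normalised to depth and to weakly complementary targets, and three trials were pooled with k3 capped at 0.0001 min^-1. The pre-steady-state cleavage rate was estimated by a burst-and-steady-state fit.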

Sequence	pre-steady-state target cleavage rate
UCCUGGUACAGCUAGCAUAGUAUUUAGAAA	0.0357 ± 0.013
UCCUGGAUCAGCUUGCAUAGUAUUUUCAAA	0.0677 ± 0.013
UCCUGGAACAGCUAUGCAUAGUAUUUAGUUA	0.21 ± 0.018
UCCUGGUACAGCUUGCAUACUAUUUAGUAA	0.0573 ± 0.023
UCCUGGAUGUGCUUGCAUAAUAUUUAGUUA	0.158 ± 0.018
UCCUGCUACAGCUUGCAUAGUCUUUAGUUA	0.122 ± 0.019
UCCUCCUUCAGCUUCCAUAGUAUUUAGUUA	0.0522 ± 0.015
UCCUCGUACAGCUUGCAUAGUAUUUAGAAA	0.131 ± 0.024
UCCUGCUACUCCUUGCAUAGUAUUUACAAA	0.0669 ± 0.016
UCCUGGAUGAGCUUGCAUAGUAUUUACAUA	0.0149 ± 0.0065
UCCUGCUACAGCUUGCAUAGUAUUUAGUA	0.335 ± 0.07
UCCUCCUACAGCUUGCAUAGUAUUUUGUAA	0.092 ± 0.019
UCCUCCUACAGCUUGCAUAGUUAUUAGUUA	0.0492 ± 0.015
UCCUGCAUGAGCUUGCAUAGUAUUUACAAA	0.0926 ± 0.026
UCCUGGAUCAGCAUGCAUAGUAUUUAGAUA	0.149 ± 0.017
UCCUGCUACAGCUUGCAUACUAUUUAGUAA	0.0862 ± 0.018
UCCUGCUACAGCUUGCAUAGUAUUUAGUAUA	0.292 ± 0.044
UCCUGGAACAGCUUGCAUAGUAUUUUGAUA	0.0833 ± 0.019
UCCUCCUACAGCUUGCAUAGUAUUAAGAAA	0.159 ± 0.036
UCCUGGUACUCCUUGCAUAGUAUUUAGUAA	0.131 ± 0.032

Sequence	pre-steady-state target cleavage rate
UCCUCCUACAGCUUGGAUAGAAUUUAGUUA	0.0614 ± 0.015
UCCUGGUACAGCUUGCAUAGUAUAUAGUAA	0.173 ± 0.034
UCCUGGAACAGCAUCCAUAGUAUUUAGUUA	0.195 ± 0.045
UCCUGGAACAGCUUGCAUAGUAUUUUGUUA	0.154 ± 0.029
UCCUCCUAGAGCUUGCAUAGUAUUUUGUUA	0.251 ± 0.029
UCCUCCUUCAGCUUGCAUAGUAUUUACAAA	0.13 ± 0.029
UCCUGGUUCAGCUUGCAUAGUAUUUAGAAA	0.114 ± 0.022
UCCUCCUACAGCUUGCAUAGUAUAAUGAAA	0.0878 ± 0.019
UCCUGGAACAGCUUGCAUAGUAUUUAAUUA	0.102 ± 0.021
UCCUGGUACAGCUUGCUUAGUAUUUAGAAA	0.0808 ± 0.021
UCCUCCUUCAGCUUGCAUAGAAUUUAGUUA	0.0772 ± 0.016
UCCUGGUACACCUUGCAUAGUAUUUAGAAA	0.13 ± 0.043
UCCUGGAUCUGCUUCCAUAGUAUUUAGUUA	0.0239 ± 0.0067
UCCUGCUACAGCUUGCAUAGUAUUUACAAA	0.153 ± 0.039
UCCUGGUACAGCUUGCAUAGUAUUUACAUA	0.0411 ± 0.014
UCCUGGAUCAGCUUGCUUAGUUUUUAGUUA	0.0369 ± 0.011
UCCUGCUUCAGCUUCCAUAGUAUUUAGUUA	0.0549 ± 0.018
UCCUCCUACAGCAAGCAUAGUAUUUAGAAA	0.217 ± 0.035
UCCUGGAACAGCUUGCGAUAGUAUUUAGUUA	0.00418 ± 0.0033
